Assay results taken from PubChem BioAssay AID504607 (Sanford-Burnham Center for Chemical Genomics, 2011).
In all, about 6,200 compounds went through this assay and about 4,800 (77%) were called active. The set was probably picked from earlier hits. Only a sample is shown. Unmarked numbers belong to inactive results.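 How the source made its calls: active means mean inhibition at 8 µM reaching about 37%, which flags the compound as non-specific (limit read from the data); inactive means the rest.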

Assay: full-length luciferase signal inhibition, confirmation, counter-screen for Mdm2/MdmX interaction inhibitor project, cell-based, single concentration, SaOS-2 (AID 504607);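 further: p53-null SaOS-2 cells with luciferase driven by a doxycycline-inducible promoter; compound on cells about two nights before reading with doxycycline added after day one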
Conditions: SaOS-2 full-length luciferase counterscreen, luminescence; at 8 µM; active compounds read high
For `COc1cc(/C=N/NC(=O)Nc2ccccc2)ccc1OCCOc1ccccc1C`, the inhibition was 62.6% (active).
With `Cc1cccc(NC(=O)Nc2cccc(Oc3c(F)c(F)c(F)c(F)c3F)c2)c1` the inhibition was 32.5%.
For `COc1ccc(OC)c(Nc2nc(-c3ccc(O)c(O)c3)cs2)c1`, the inhibition was 79.9% (active).
For `Cc1cc(C)c2[nH]c(=O)c(CN(Cc3ccccc3)C(=S)NCCCN(C)C)cc2c1`, the inhibition was 58.1% (active).
With `CN(C)CC(O)COc1ccc(C(C)(C)c2ccc(OCC(O)CN(C)C)cc2)cc1` (configuration not stated) the inhibition was 56.8% (active).
For `Oc1ccccc1N1CCN(c2ncnc3sc(-c4ccccc4)cc23)CC1`, the inhibition was 58.6% (active).
In the case of `CN(NC(=O)c1ccccc1F)c1nc(C(F)(F)F)nc2ccccc12`, the inhibition is reported as 63.5% (active).
With `O=C1NC(Nc2nc3ccccc3s2)(C(F)(F)F)C(=O)N1C1CCCCC1` (configuration not stated) the inhibition was 73.6% (active).
For `CCOC(=O)c1c(-c2ccc(C)cc2C)csc1NC(=O)CSc1nnnn1C`, the inhibition was 73.6% (active).
For `Cc1ccccc1C(=O)N1CCN(c2ccc(NC(=O)c3cccs3)cc2)CC1`, the inhibition was 65.1% (active).
For `COCCCNc1nc2c(-c3cccc(C)c3)nnn2c2ccc(Cl)cc12`, the inhibition was 54.2% (active).
In the case of `N=c1n(CCc2ccccc2)c2ccccc2n1Cc1ccccc1F`, the inhibition is reported as 69.7% (active).
In the case of `CC(=O)N1CCc2c(sc(NC(=O)CCS(=O)(=O)c3ccccc3)c2C#N)C1`, the inhibition is reported as 57.3% (active).
With `CC1CCN(C(=O)c2ccc(S(=O)(=O)Cc3cc(F)ccc3F)c([N+](=O)[O-])c2)CC1` the inhibition was 44.1% (active).
For `CC(Nc1nc(C(F)(F)F)nc2ccccc12)c1cccs1` (configuration not stated), the inhibition was 50.3% (active).
In the case of `COc1cccc2sc(N(CCCN(C)C)C(=O)C(c3ccccc3)c3ccccc3)nc12`, the inhibition is reported as 24.8%.
For `O=[N+]([O-])c1c(NCCO)cc(Sc2nc3ccccc3s2)c2nonc12`, the inhibition was 50.4% (active).
`Fc1ccccc1/C=C1\CCCC2=C1Nc1ncnn1C2c1ccccc1F` (configuration not stated) showed an inhibition of 3.26%.
With `Cc1[nH]c(C)c(S(=O)(=O)N2CCN(c3cccc(C(F)(F)F)c3)CC2)c1C(=O)N1CCCCC1` the inhibition was 54.6% (active).
For `COC(=O)C1=C(Nc2ccc(C)cc2)C=C(C)C(C(=O)OC)C1c1ccc(F)cc1` (configuration not stated), the inhibition was 61.3% (active).
For `COc1ccc(-c2cc(C(=O)N(C)Cc3ccc(OC)c(OC)c3OC)c3ccccc3n2)cc1OC`, the inhibition was 97.7% (active).
In the case of `NS(=O)(=O)c1ccc(N=Nc2c(O)[nH]c3ccc(Br)cc23)cc1`, the inhibition is reported as 86.5% (active).
For `COc1ccc(-c2nn(C)c(=O)c3ccccc23)cc1NC(=O)COc1ccccc1`, the inhibition was 53.5% (active).
In the case of `O=C1/C(=C\c2ccccc2Cl)SC(=S)N1CCC(=O)N1CCCc2ccccc21`, the inhibition is reported as 43.1% (active).
With `CCOc1cc(/C=C/c2nc3ccccc3c(=O)[nH]2)cc(Br)c1OC` the inhibition was 57.5% (active).
With `CSc1nc(N(C)NC(=O)c2cccc(C)c2)c2ccccc2n1` the inhibition was 135% (active).
In the case of `Cc1cc(Nc2cc(N3CCN(C)CC3)nc(Sc3ccc(NC(=O)C4CC4)cc3)n2)n[nH]1`, the inhibition is reported as 41.6% (active).
Molecule `CCCCNC(=O)C(C)N(CCN(C)C)C(=O)CCCCCN1C(=O)NC(c2ccc(Cl)cc2)C(C(=O)OCc2ccccc2)=C1C` (configuration not stated) has an inhibition of 27.8%.
With `Cc1ccc(C)c(N2CCN(C(=O)CCCCCn3c(=S)[nH]c4ccc(N5CCOCC5)cc4c3=O)CC2)c1` the inhibition was 60.1% (active).
Work on `Cc1ccc(N(Cc2cc(=O)[nH]c3ccccc23)C(=O)CCl)cc1` yielded an inhibition of 25.3%.
In the case of `CCOc1ccc(S(=O)(=O)Nc2cccc(C(=O)NCC3(N4CCCCC4)CCCCC3)c2)cc1`, the inhibition is reported as 56.1% (active).
For `COc1ccc(-c2nc(-c3ccccc3)no2)c(OC)c1`, the inhibition was 95.8% (active).
For `Clc1ccc2c(c1)C1=C(C(c3ccncc3)O2)C(c2ccc(Br)cc2)n2ncnc2N1` (configuration not stated), the inhibition was 67.2% (active).
For `Cc1cccc(NS(=O)(=O)c2ccc(-c3cnc(C4CC4)o3)cc2)c1`, the inhibition was 63.9% (active).
In the case of `CSc1nc(-c2ccccc2)nc(C(Cl)Cl)n1`, the inhibition is reported as 49.7% (active).
In the case of `COc1cc(SC)ccc1C(=O)Nc1nc(C)cs1`, the inhibition is reported as 43.3% (active).
With `O=C(NCC1CCCO1)c1cc2c([nH]c3ccccc32)c(-c2ccc(F)cc2)n1` (configuration not stated) the inhibition was 74.8% (active).
With `CC[C@]1(C(=O)OC)[C@H]2C(=O)N(Cc3ccccc3)C(=O)[C@H]2[C@H]2CN=C(SCc3ccc(Cl)cc3)N21` the inhibition was 52.2% (active).
For `CCOc1ccc(-c2cc(C(=O)N/N=C/c3ccc(O)cc3)c3ccccc3n2)cc1`, the inhibition was 48.3% (active).
With `CCOC(=O)c1c(NC(=O)c2ccc(S(=O)(=O)N(C)CC3CCCO3)cc2)sc2c1CC(C)(C)NC2(C)C` (configuration not stated) the inhibition was 62.7% (active).
For `C=CCn1c(C)cc(C2=NNC(=NCC)SC2)c1C`, the inhibition was 24.4%.
Work on `Oc1c(CN2CCCC2)cc(COCc2ccccc2)c2cccnc12` yielded an inhibition of 32.2%.
For `COc1ccc(CNC(=O)C[C@H]2C[C@H](C(=O)N3CCOCC3)[C@@]3(CCC4CCCC4)c4[nH]c5ccc(Cl)cc5c4CCN3C2=O)cc1OC`, the inhibition was 39.6% (active).
With `CCOC(=O)Nc1ccc2c(c1)N(C(=O)CCCl)c1ccccc1[S@]2=O` the inhibition was 54% (active).
With `Cc1cc(C(=O)COC(=O)CNC(=O)c2ccc(F)cc2)c(C)n1Cc1ccco1` the inhibition was 98.9% (active).
With `Cc1ccc2nc(-c3ccc(Br)cc3)cn2c1` the inhibition was 133% (active).
With `Cc1cc(C(=O)NC2CCCc3c2cnn3-c2cccc(C)c2C)c(C)o1` (configuration not stated) the inhibition was 91% (active).
Molecule `Cc1cc(NC(=O)/C=C/C(=O)N(c2ccccc2C)C(C(=O)NC2CCCC2)c2ccc(F)cc2)no1` (configuration not stated) has an inhibition of 28.7%.
For `CCCCCCCCCCOC(=O)Cn1c(COc2ccc(C)cc2)[n+](C)c2ccccc21`, the inhibition was 59.5% (active).
`CCc1ccc(CNC(=O)C2CCN(c3nnc(C)c4c(C)n(-c5ccc(C)cc5)nc34)CC2)cc1` showed an inhibition of 23.7%.
In the case of `Cc1cccc(NC(=O)c2nc(S(=O)(=O)Cc3ccccc3)ncc2Cl)c1`, the inhibition is reported as 50.9% (active).
With `O=C(/C(=C/c1cccc(Cl)c1)c1nc2ccccc2[nH]1)c1ccccc1` the inhibition was 97.6% (active).
`CN(C)c1ccnc2sc3c(=O)n(Cc4ccccc4)cnc3c12` showed an inhibition of 15.1%.
In the case of `Cc1noc(C)c1-c1ccc2ncnc(NC(C)c3ccco3)c2c1` (configuration not stated), the inhibition is reported as 59.8% (active).
With `O=C(NC(=S)Nc1ccc2oc(=O)ccc2c1)c1ccc(-c2cccc(Cl)c2Cl)o1` the inhibition was 68.2% (active).
In the case of `COc1cccc(NC(=O)[C@H](Cc2c[nH]c3ccccc23)NC(=O)[C@@H]2Cc3ccccc3CN2)c1`, the inhibition is reported as 53.2% (active).
With `CCCc1nc2c(c(=O)c3ccccc3n2C)c(=O)n1C1CCCCCC1` the inhibition was 63.9% (active).
